Sampled rows, rich in hits. Any-hit rate of the full collection: about 4.2%.
esBAF inh: inhibitors of esBAF chromatin remodeling in mouse ES cells. Bmi1-luciferase knock-in reporter, 24 h; 100% = twice the neutral-well signal. reporter increase, % at 12.5 µM. 350,000 compounds, 2% hits. AID 602393; in the data active = activation above about 40%; inconclusive = no clear call, values can overlap the other calls;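 note: 0% = median of the plate's neutral control wells and 100% = double that signal; a rise in the Bmi1 reporter signal indicates esBAF inhibition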
Wnt bcat act: activates Wnt/beta-catenin signaling in a reporter cell assay; activator, plate reader; activation, % at 9.35 µM; 300,000 compounds, 1.2% hits; AID 743398; in the data active = activation above about 30%, passing the limit was not always enough; inconclusive = no clear call, values can overlap the other calls;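 note: 0% = neutral control wells and 100% = positive control wells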
AHR activator: human AHR activation. P35869. AHR-responsive luciferase reporter cells, luminescence. activation, % at 5 µM. 320,000 compounds, 2.5% hits. AID 2796; in the data active = activation above about 47%;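 note: 0% = vehicle wells and 100% = reference agonist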
GAA850 FXN act: activators of GAA850 frataxin (FXN) promoter | HEK293 lucGAA850 FXN promoter luciferase reporter, 24 h; percent of 10 µM SAHA response | activation, % at 6 µM | 360,000 compounds, 0.56% hits;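 active = activation above the average of all compounds screened plus 3 SD, cutoff fixed separately per campaign, cut at about 7.5% in these data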;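 note: 0% = DMSO wells and 100% = 10 µM SAHA wells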
MITF act: MITF TRPM1 promoter activation in melanoma cells. SK-MEL-5 TRPM1-promoter luciferase, 24 h; % of positive control, neutral wells = 0. activation, % at 12.5 µM. 300,000 compounds, 0.75% hits;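 active = mean activation of at least 80% with every replicate also reaching 80%; inconclusive = mean reaches 80% but some replicate falls short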;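 note: 0% = neutral control wells and 100% = parthenolide positive control wells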
Starred values were filed as active, the others as inactive.

Screening O=C(Nc1ncccn1)c1ccc([N+](=O)[O-])cc1 returned Wnt bcat act 0, AHR activator 2, GAA850 FXN act -1 and MITF act 13.
For CCNC(=O)[C@@H]1[C@@H](CO)[C@@H]2Cn3c(ccc(C4=CCCC4)c3=O)[C@H]1N2Cc1cccnc1 the results were esBAF inh -6.
C[C@H](NC(=O)[C@H]1[C@H](CO)[C@H]2Cn3c(ccc(-c4ccccc4F)c3=O)[C@@H]1N2C)c1ccccc1 was read as esBAF inh 3.
Screening COc1cccc(NC(=O)C(=O)NCc2ccncc2)c1 returned esBAF inh 52*, Wnt bcat act 23, AHR activator 53*, GAA850 FXN act 5 and MITF act inconclusive.
`O=c1[nH]c(=O)n([C@H]2C[C@H](O)[C@@H](CO)O2)cc1Br` gave esBAF inh 13, Wnt bcat act 46*, AHR activator -1, GAA850 FXN act 3 and MITF act -21.
`CO[C@@H]1CN(C)C(=O)c2ccc(NC(=O)C3CC3)cc2OC[C@H](C)N(C(=O)Cc2ccccn2)C[C@H]1C` gave esBAF inh 0.
For O=C(CSCc1ccccc1)Nc1cccc(F)c1 the results were Wnt bcat act 63*, AHR activator 1, GAA850 FXN act 4 and MITF act 95*.
Screening Nc1ccccc1C(=O)/C=C/c1ccc2c(c1)OCO2 returned esBAF inh 73*, Wnt bcat act 35*, AHR activator 12, GAA850 FXN act 3 and MITF act 85*.
Screening CSc1ncc(-c2ccccc2)cn1 returned Wnt bcat act 6, AHR activator -4, GAA850 FXN act 3 and MITF act 41.
`C[C@@H]1CCCCO[C@@H](CN(C)C(=O)Nc2ccc3c(c2)OCO3)[C@H](C)CN([C@@H](C)CO)C(=O)c2cc(NC(=O)Nc3ccccc3)ccc2O1` gave esBAF inh 2.
Screening COc1ccc(NC(=O)N(C)C[C@H]2Oc3ccc(NC(=O)c4ccncc4)cc3C(=O)N([C@@H](C)CO)C[C@@H]2C)cc1 returned esBAF inh -5.
O=C(Nc1cccc(Cl)c1)Nc1ccc2c(c1)OCO2 was read as esBAF inh 58*, Wnt bcat act 32*, AHR activator 29, GAA850 FXN act 1 and MITF act 43.
Screening C[C@H]1CN([C@@H](C)CO)C(=O)Cc2cc(NC(=O)CCCCCC(=O)Nc3ccccc3N)ccc2O[C@@H]1CN(C)S(=O)(=O)c1cccs1 returned esBAF inh 3.
`O=C(Nc1ccc(Cl)cc1)N1CCc2ccccc2C1` gave esBAF inh 48*, Wnt bcat act -1, AHR activator 63*, GAA850 FXN act 8 and MITF act 72.
Screening Cc1ccc(S(=O)(=O)N[C@H]2CC[C@@H](CCn3cc(C4(O)CCCC4)nn3)O[C@H]2CO)cc1 returned esBAF inh 3.
Screening S=C(c1ccc(-c2ccc(Cl)cc2Cl)o1)N1CCCCC1 returned esBAF inh 53*, Wnt bcat act 27, AHR activator 19, GAA850 FXN act 3 and MITF act 60.
Screening CCOc1ccccc1NC(=O)c1cnccn1 returned esBAF inh -3, Wnt bcat act 5, AHR activator 3, GAA850 FXN act 0 and MITF act 7.
CCOc1cnc(-c2ccc(OC)cc2)o1 was read as AHR activator 6, GAA850 FXN act 2 and MITF act 92*.
Screening O=C1CCN(Cc2ccccc2)CCN1CCOc1ccccc1 returned esBAF inh 10, Wnt bcat act 13, AHR activator 6, GAA850 FXN act 0 and MITF act 85*.
Screening CC(=O)c1ccc(Nc2cc(C)nc3c(C)cccc23)cc1 returned esBAF inh 11, Wnt bcat act 0, AHR activator 49*, GAA850 FXN act 0 and MITF act 11.
For CC(C)c1ccc(/C=N/NC(=O)c2c(Cl)cnn2C)cc1 the results were AHR activator 12, GAA850 FXN act 5 and MITF act 93*.
C[C@@H]1CN([C@@H](C)CO)C(=O)c2cc(C3=CCCC3)cnc2O[C@@H]1CN(C)S(C)(=O)=O was read as esBAF inh 2.
Screening Cc1ccc(NCCC(=O)c2cccs2)cc1C returned esBAF inh 68*, Wnt bcat act -1, AHR activator 48*, GAA850 FXN act 5 and MITF act 106*.
For S=c1[nH]nc(-c2cc(-c3ccccn3)nc3ccccc23)o1 the results were Wnt bcat act -1, AHR activator 73*, GAA850 FXN act -1 and MITF act -12.
`O=C1N=C(N2CCCCC2)SC1=C1CCCCC1` gave esBAF inh 75*, AHR activator 7, GAA850 FXN act 2 and MITF act 47.
For COC(=O)CCC(=O)Nc1sc2c(c1C#N)CCCC2 the results were esBAF inh -7, Wnt bcat act -3, AHR activator 6, GAA850 FXN act -1 and MITF act -18.
Screening c1ccc(-c2nnc(-c3ccccn3)s2)nc1 returned esBAF inh -82, Wnt bcat act 0, AHR activator 65* and GAA850 FXN act 1.
For CCNc1nc(N)c(C(=O)c2ccc(Cl)s2)s1 the results were esBAF inh 43*, Wnt bcat act 58*, AHR activator -3 and GAA850 FXN act 4.
Screening CC(C)(C)c1ccc(C(=O)c2c[nH]c(C(=O)NCCCn3ccnc3)c2)cc1 returned AHR activator 14, GAA850 FXN act 0 and MITF act 18.
Screening Cc1ccc(NC(=O)NCC2CC2(Cl)Cl)cc1 (configuration not stated) returned esBAF inh 50*, Wnt bcat act 15, AHR activator 8, GAA850 FXN act 1 and MITF act 54.
`O=S(=O)(c1ccc(F)cc1)N1CC[C@@H]2[C@H]1c1cc(Br)ccc1N[C@@H]2CO` gave esBAF inh 0.
For CCn1c(NCc2ccc3c(c2)OCO3)nc2ccccc21 the results were esBAF inh inconclusive, Wnt bcat act 14, AHR activator 69* and GAA850 FXN act 1.
CCOc1ccc(NC(=O)C2CCN(C(=O)NC3CCCCC3)CC2)cc1 was read as Wnt bcat act -2, AHR activator 2, GAA850 FXN act -3 and MITF act -3.
Screening O=C(NCc1ccccc1)c1ccc2ccccc2n1 returned esBAF inh 3, Wnt bcat act -1, AHR activator 5, GAA850 FXN act 0 and MITF act 1.
For Cn1c(CC2C(=O)Nc3ccc(Br)cc32)nc2ccccc2c1=O (configuration not stated) the results were esBAF inh 7, Wnt bcat act -2, AHR activator 50*, GAA850 FXN act -3 and MITF act -5.
Screening CC(=O)c1cccc(Nc2ccc(Br)cc2)c1 returned esBAF inh 54* and Wnt bcat act 18.
C[C@@H]1CCCCO[C@H](CN(C)S(C)(=O)=O)[C@@H](C)CN([C@H](C)CO)C(=O)c2cc(NS(C)(=O)=O)ccc2O1 was read as esBAF inh 0.

Assay outcomes: PubChem, several laboratories
